# About 830 (1.9%) of roughly 43,000 compounds were called active. Where a call stands in place of a potency, no number is given. Not shown: some 30% with an inconclusive outcome. How the source made its calls: active means clear falling dose curves in both reporters; inconclusive means both reporters move, but less clearly or upward; inactive means either reporter flat; the % is the NLuc reporter signal. Only a selection was taken, and actives are over-represented in it overall.
# Test: Cell-based coincidence reporter assay to measure PMP22 gene transcription in S16 Pmp22-F2sN cells - Primary screen
# Details: S16 Pmp22-F2sN Schwann cells (luciferase reporters placed in the Pmp22 gene), FLuc/NLuc coincidence luminescence, 24 h; series mostly up to 57.5 µM
# Excerpt: Assay Provider: Jim Inglese Ph.D. National Center for Advancing Translational Science, National Institutes of Health, Rockville, MD CMT is a heterogeneous group of neurological disorders that affect approximately 1 in 2,500 people. In particular, the most common form of CMT, CMT1A is genetically linked to the duplication of the PMP22 gene which leads to Schwann cell overexpression, thus manifesting itself as a typical case of dose-sensitive diseases. To identify small molecule compounds that can mediate the expression of PMP22 we developed a phenotypic assay screening strategy by utilizing genome editing techniques to construct Schwann cell lines containing novel reporter technology to monitor the transcriptional or translational regulation of PMP22. For high sensitivity we use a bioluminescent reporter system embedded in the 3' UTR of the PMP22 gene (S16(c9) Pmp22-F2sN) to identify compounds that inhibit gene expression. […] We can further discriminate the effect of all transcriptionally active molecules on PMP22 translation or stability with an assay that incorporates a short NLuc peptide (HiBiT) at the C-terminus of expressed PMP22 (S16(f8) PMP22-HiBiT) allowing alpha complementation and luminescence detection of membrane-associated PMP22 protein. These assays were screened against the NCATS Sytravon Library Collection. Miniaturization of these assays to 1536-well plate format for quantitative high throughput screening (qHTS) yielded rich data sets immediately from the qHTS assay (S16(c9) Pmp22-F2sN), when compared with data from a cell viability assay (Cell TiterGlo) to identify compounds that decreased the output signals through cellular toxicity to streamline the selection process of actives for subsequent characterization using the HiBiT assay (S16(f8) PMP22-HiBiT).
# Cell-based coincidence reporter assay to measure PMP22 gene transcription in S16 Pmp22-F2sN cells PROTOCOL TABLE (format as described by Inglese J, Shamu CE and Guy RK. 2007) SEQUENCE No. (e.g., 1, 2, 3, etc.); […] (e.g., Cells, Incubation, Reagent, etc.); VALUE and DESCRIPTION. 1. Cells. Add 500-1,000 cells in 4 uL in growth media (DMEM High Glucose, No Phenol Red media + 10% heat-inactivated FBS + 1% Pen/Strep supplemented media) per well into Greiner 1536-well white/solid bottom high base, TC-treated plates. 2. Compounds. Library compounds and controls added at 23nL per well, transferred by Pin Tool. 3. Incubation. Incubate plates at 37C, 5% CO2, 95% RH for 24 h. 4. Reagent. Add 3.5uL Nano-Glo Dual-Luciferase Reporter Assay System reagent 1: Lysis and FLuc reagent per well of Greiner 1536-well plates. 5. Incubation. Incubate plates at room temperature for 10 min., protect from light. 6. Detector. FLuc luminescence measured using CCD-based camera (Viewlux). 7. Reagent. Add 3.5uL Nano-Glo Dual-Luciferase Reporter Assay System reagent 2: Stop&Glo reagent per well of Greiner 1536-well plates. 8. Incubation. Incubate plates at room temperature for 10 min., protect from light. 9. Detector. NLuc luminescence measured using CCD-based camera (Viewlux). NOTES (numbers refer to Sequence numbers above; values are from representative experiments) 6. Luminescence Read #1 (FLuc): Clear filter; Exposure = 10 sec, Gain = High, Speed = Slow, Binning = 2X 9. Luminescence Read #2 (NLuc): Clear filter; Exposure = 1 sec, Gain = High, Speed = Slow, Binning = 2X REFERENCES: 1. Inglese J, Shamu CE and Guy RK, Reporting data from high throughput screening of small molecule libraries, Nature Chemical Biology, 2007, 3(8): 438-441. doi.org/10.1038/nchembio0807-438 2. Yasgar A, Shinn P, Jadhav A, Auld DS, Michael S, Zheng W, Austin CP, Inglese J and Simeonov A, Compound Management for Quantitative High-Throughput Screening. J. Assoc. Lab. Auto., 2008, 13: 79-89. doi: 10.1016/j.jala.2007.12.004
# Potency means the concentration at half of the fitted maximal effect.
row,SMILES,Potency
1,Cc1ccc2nc(COc3cccc(NC(=O)Nc4ccc(C)c(Cl)c4)c3)cc(=O)n2c1,inactive
2,Cc1cccc(NC(=O)CN(c2ccc(C(C)C)cc2)S(=O)(=O)c2c(C)nn(C)c2C)c1C,inactive
3,Cc1ccc(Nc2c(-c3ccc(C)s3)nc3ccccn23)cc1,inactive
4,COc1ccc(N2CCN(Cc3nc4c(c(=O)[nH]c(=O)n4C)n3Cc3ccc(Cl)cc3)CC2)cc1,inactive
5,Cc1cc(C)c(NC(=O)CSc2nc3ccncc3[nH]2)c(C)c1,inactive
6,CCCN(CCC)CCCNC(=O)Cn1ncc2c3ccccc3n(Cc3ccccc3)c2c1=O,inactive
7,CCOC(=O)C1CCN(c2ncnc3c2c(-c2ccccc2)cn3-c2cccc(C)c2)CC1,inactive
8,COC(=O)c1c(NC(=O)CCCOc2ccccc2)sc2c1CCC(C)C2 (stereo unspecified),inactive
9,CCc1cnc2c(c1SCC(=O)N1CCC(C)CC1)c(=O)n(C)c(=O)n2C,inactive
10,COc1ccc(NC(=O)C2CCN(c3ccc(Sc4ccc(C)cc4)nn3)CC2)c(OC)c1,inactive
11,COc1ccc(-n2nc(C(=O)NCCc3ccc(Cl)cc3)c3c4ccccc4n(C)c3c2=O)cc1Cl,inactive
12,CC(=O)Nc1cc(C(=O)NCc2ccc(F)cc2)ccc1Sc1ccc(F)cc1,inactive
13,O=C(Cn1nc(Cc2cccnc2)c2ccccc2c1=O)N1CCN(c2ccccc2F)CC1,inactive
14,O=C(Cn1ncc2c3ccccc3n(Cc3ccccc3)c2c1=O)NCc1ccccn1,inactive
15,Cc1nnc(C)n1-c1ccc(C(=O)Nc2cccc(Br)c2)cc1,inactive
16,COc1cccc(C(=O)NC2(C(F)(F)F)C(=O)Nc3c2c(=O)[nH]c(=O)n3-c2ccc(C)cc2)c1 (stereo unspecified),inactive
17,Cc1cc(F)ccc1NC1(c2ccccc2)C(=O)c2ccccc2C1=O,inactive
18,CCOCCCNC(=O)c1ccc2nc(CCc3ccccc3)oc2c1,inactive
19,Cc1ccc(-c2noc(CSc3nnc(-c4ccc(Cl)cc4)n3C)n2)cc1,inactive
20,COc1ccccc1CNC(=O)C(=O)NCC(c1ccco1)S(=O)(=O)c1ccc(F)cc1 (stereo unspecified),inactive
21,Cc1ccc(CSc2oc(-c3cccs3)nc2S(=O)(=O)c2ccc(C)cc2)cc1,inactive
22,COc1ccc(C(=O)N2CCC(c3nc4ccccc4o3)CC2)cc1,inactive
23,CCOC(=O)c1scc(-c2ccccc2)c1S(=O)(=O)Nc1ccccc1F,inactive
24,CCOC(=O)c1cc(OC(=O)c2ccccc2Cl)n(-c2ccccc2)n1,inactive

row,SMILES,Potency
1,Cc1cc2oc(C(=O)N(Cc3ccc(Cl)cc3)Cc3ccco3)c(C)c2cc1Cl,inactive
2,Cc1cc(-c2ccccc2)n2nc(-c3ccccc3)cc2n1,inactive
3,COc1ccc(OC)c(-n2nnc(-c3nc(-c4cc(OC)c(OC)c(OC)c4)no3)c2C)c1,inactive
4,COc1ccc(-c2cc(C(=O)NCc3cc(OC)c(OC)c(OC)c3)[nH]n2)cc1,inactive
5,CC(CNC(=O)c1nnc(Cc2cccc(F)c2)o1)c1ccccc1 (stereo unspecified),inactive
6,CCn1c(=O)c2cc(C(=O)NCCc3ccc(Cl)cc3)sc2c2ccccc21,inactive
7,CC1=C(C(=O)OCc2ccc(C)cc2)C(c2c(Cl)cccc2Cl)CC(=O)N1 (stereo unspecified),inactive
8,Cc1cccc(NC(=O)CSc2nc(-c3ccco3)cc(C(F)(F)F)n2)c1C,inactive
9,O=C(C1COc2ccccc2O1)N(Cc1cccnc1)c1nc2c(F)cc(F)cc2s1 (stereo unspecified),inactive
10,Cc1nnc(N2CCCC(C(=O)NCCN(C)C)C2)c2nn(-c3ccccc3)c(C)c12 (stereo unspecified),inactive
11,Fc1cccc(-n2ncc3c2ncn2nc(-c4ccccc4Cl)nc32)c1,inactive
12,O=C(Nc1ccc(F)cc1F)c1cnn(-c2ccc(F)cc2)c1-n1cccc1,inactive
13,O=C(CSc1nnc(-c2ccccc2F)o1)Nc1cccc(C(F)(F)F)c1,inactive
14,Cc1c(Cl)cccc1NC(=O)Cn1cc(C(=O)c2cccs2)c2ccccc21,8.91 µM (active)
15,Cc1ccc(-c2cc(C(F)(F)F)c(C#N)c(SCC(=O)Nc3ccccc3)n2)cc1,inactive
16,CCc1ccc(NS(=O)(=O)c2ccc3[nH]cc(C(=O)NCCc4cccc(C)c4)c(=O)c3c2)cc1,inactive
17,CCCn1c2ccccc2c2cnn(CC(=O)NCCCOC(C)C)c(=O)c21,inactive
18,O=C(c1ccc2c(c1)N(Cc1ccc(F)cc1)C(=O)c1ccccc1S2(=O)=O)N1CCN(c2ccccn2)CC1,15.6 µM (active)
19,CCCCOc1ccc(CN2C(=O)C(=O)c3cc(Br)cc(C)c32)cc1OC,4.5 µM (active)
20,CCOC(=O)c1ccc(NC(=O)CSc2nc3c([nH]c4ccccc43)c(=O)n2C)cc1,14.1 µM (active)
21,CCOc1ccc(N2CC(c3nc4ccccc4n3CCOc3ccc(OC)cc3)CC2=O)cc1 (stereo unspecified),inactive
22,CC1=C(C(=O)OCc2ccc(C)cc2)C(c2ccccc2Cl)CC(=O)N1 (stereo unspecified),inactive
23,CCOc1ccc(NC(=O)c2c(NC(=O)Cc3ccccc3)sc3c2CCC(C)C3)cc1 (stereo unspecified),18.9 µM (active)
24,Cc1ccc(C)c(N2CCN(C(=O)Cc3c(C(=O)O)c(C)cn3C)CC2)c1,inactive

row,SMILES,Potency
1,Cc1c(-c2nc(-c3ccc4c(c3)OCO4)no2)nnn1-c1ccc(Br)cc1F,inactive
2,Cc1noc(/C=C/N(C)C)c1S(=O)(=O)N1CCCC(C(=O)Nc2cccc(F)c2)C1 (stereo unspecified),inactive
3,COc1cccc(C(=O)N(Cc2cccc(Cl)c2)Cc2ccco2)c1,inactive
4,CCOc1ccc(N(Cc2ccccc2)C(=O)c2nc(S(C)(=O)=O)ncc2Cl)cc1,1.5 µM (active)
5,Cc1ccc2sc(N(Cc3cccnc3)C(=O)C3COc4ccccc4O3)nc2c1C (stereo unspecified),inactive
6,O=C(CCCn1c(=O)c2cccn2c2cccnc21)NCc1ccc(F)cc1,17.9 µM (active)
7,O=S(=O)(c1ccc2nc(NCc3ccccc3Cl)ccc2c1)N1CCCCC1,inactive
8,COc1cccc(CNC(=O)C(NS(=O)(=O)c2ccc3nc(C)sc3c2)C(C)C)c1 (stereo unspecified),inactive
9,CCOC(=O)c1cccc(NC(=O)c2cc(CN3CCCC3)on2)c1,inactive
10,CCCCn1c(=N)c(S(=O)(=O)c2ccccc2)cc2c(=O)n3cccc(C)c3nc21,inactive
11,CCOc1ccc(CNCc2c(C(=O)O)c(C)n(Cc3cccc(OC)c3)c2C)cc1OC,inactive
12,Cc1ccc(CNC(=O)c2c(O)nc3c(C)cccn3c2=O)cc1,inactive
13,CC(C)(C)c1ccc(C(=O)NCC(c2ccco2)S(=O)(=O)c2ccc(F)cc2)cc1 (stereo unspecified),15.8 µM (active)
14,CCOC(=O)c1ccc(NC2=CC(c3ccc(OCC)cc3)N(c3ccc(C(=O)OCC)cc3)C2=O)cc1 (stereo unspecified),inactive
15,CCc1ccc(C2CC(=O)c3c([nH]c(C(=O)OCc4ccc(C)cc4)c3C)C2)cc1 (stereo unspecified),10 µM (active)
16,CCOc1ccc(NC(=O)C2CCN(S(=O)(=O)c3cc(-c4noc(C)n4)ccc3C)CC2)cc1,inactive
17,Cc1ccc(C)c(N2CCN(C(=O)Cn3nc(C)c4sc5ccccc5c4c3=O)CC2)c1,inactive
18,COc1ccc(NS(=O)(=O)c2cc3c(cc2C)N(C(C)=O)CCO3)cc1,inactive
19,COc1ccc(N2CC(C(=O)NCCS(=O)(=O)N3CCN(c4ccccc4)CC3)CC2=O)cc1 (stereo unspecified),inactive
20,Cc1ccc2ncc(C(=O)Nc3ccc(OC(F)(F)F)cc3)c(=O)n2c1,inactive
21,CCN(CCCNC(=O)c1c(C)oc2ncn(CC(C)C)c(=O)c12)Cc1ccccc1,inactive
22,COc1ccc(-c2nn3c(-c4ccc(OC)cc4)nnc3c3ccccc23)cc1,inactive
23,Cc1ccc(NC(=O)c2nc(S(=O)(=O)Cc3cccc(C)c3)ncc2Cl)cc1,4.22 µM (active)
24,CCc1ccccc1NC(=O)N1CCN(C(=O)c2nsc3ccccc23)CC1,inactive

row,SMILES,Potency
1,Cc1ccc(C)c(S(=O)(=O)n2nc(C)c(S(=O)(=O)N3CCC(C)CC3)c2C)c1,inactive
2,CCCCS(=O)(=O)c1oc(-c2cccs2)nc1S(=O)(=O)c1ccccc1,1.82 µM (active)
3,CCn1cc(C(=O)NCc2ccc(C)cc2)c(=O)c2cc(S(=O)(=O)N3CCc4ccccc4C3)ccc21,inactive
4,Cc1cccc(C2CC(=O)Oc3c2c(=O)n(C)c2ccccc32)c1 (stereo unspecified),inactive
5,O=c1c2cccnc2n(Cc2cccc(F)c2)c(=O)n1Cc1ccccc1Cl,inactive
6,COc1cccc(C(=O)Nc2ccc3nc4n(c(=O)c3c2)CCCCC4)c1,inactive
7,O=C(CSc1oc(-c2ccc(F)cc2)nc1S(=O)(=O)c1ccc(Br)cc1)NC1CCCCC1,inactive
8,COc1cc(C(=O)NCCc2csc3nc(-c4ccccc4C)nn23)cc(OC)c1OC,inactive
9,Cc1ccc(NC(=O)Cn2cnc3nc4c(cc3c2=O)CCCC4)cc1Cl,inactive
10,CCOC(=O)c1ccc(NC(=O)C2CC(=O)NC(=Nc3ccc(C)c(C)c3)S2)cc1 (stereo unspecified),inactive
11,Brc1ccc(-c2noc(-c3ccccc3)n2)o1,inactive
12,COc1ccc(S(=O)(=O)Nc2cc3c(C(=O)OC(C)C)c(C)oc3c3ccccc23)cc1,11.3 µM (active)
13,CCOC(=O)c1ccc(NC(=O)c2nc(SCc3ccc(F)cc3)ncc2Cl)cc1,inactive
14,CCC(C(=O)Nc1cccc(-c2nc3cccnc3s2)c1C)c1ccccc1 (stereo unspecified),inactive
15,Cc1ccc(Cn2c(C)c3cnn(CC(=O)NCc4ccccc4)c(=O)c3c2C)cc1,8.43 µM (active)
16,CC1CCN(S(=O)(=O)c2ccc3c(c2)N(CC(=O)NCCc2ccccc2)C(=O)CO3)CC1,inactive
17,CCc1ccc(Nc2nn3c(=O)c4cc5c(cc4nc3s2)OCO5)cc1,inactive
18,COc1ccc(Cn2ccnc2SCC(=O)Nc2ccc3c(c2)OCO3)cc1,inactive
19,O=C(NCCCc1ccccc1)c1ccc2c(c1)sc1nc(-c3ccc(F)cc3)cn12,inactive
20,O=C(NCCCN1CCN(c2cccc(Cl)c2)CC1)c1nnc(Cc2ccc(F)cc2Cl)o1,18.9 µM (active)
21,Cc1cc(N2CCN(c3cccc(C(F)(F)F)c3)CC2)n2nc(-c3ccccc3)nc2n1,inactive
22,CCCn1c2ccccc2c2cnn(CC(=O)NCC3CCN(Cc4ccc(C)cc4)CC3)c(=O)c21,18.9 µM (active)
23,COc1cc2c(cc1OC)C(COc1ccc(F)cc1)N(C(=O)c1ccccc1F)CC2 (stereo unspecified),inactive
24,COc1ccc(NC(=O)c2oc3ccc(S(=O)(=O)N4CCOCC4)cc3c2C)cc1,inactive
